Laboratory results: PMC5540273 (PLoS ONE, 2017)

Tested on: PAK7
Conditions: concentration: 1 μM, replicates: in singlicate; n = 1
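Note: KINOMEscan kinase panel screen.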

| SMILES | %Inh |
| --- | --- |
| O=C(Nc1n[nH]c2nc(-c3ccc(O)cc3)ccc12)C1CC1 [SB-710363] | 11% |
| c1ccc(-c2cnc3nccnn23)cc1 [AH20685] | 0% |
| CN(C)Cc1ccc(-c2ccc3c(Nc4ccc(Oc5ccccn5)cc4)ccnc3c2)o1 [GW567148] | 0% |
| NCCCC(NC(=O)c1cc(Br)c(-c2ccnc3[nH]ccc23)s1)c1ccccc1.O=C(O)C(F)(F)F.O=C(O)C(F)(F)F (stereo not drawn) [GSK1287544] | 29% |
| CCS(=O)(=O)c1ccc(OC)c(Nc2nccc(-c3c(-c4cccc(NC(=O)c5c(F)cccc5F)c4)nn4ncccc34)n2)c1 [GSK326180] | 3% |
| CCn1c(-c2nonc2N)nc2c(C#CC(C)(C)O)ncc(OCCCCN)c21.O=C(O)C(F)(F)F.O=C(O)C(F)(F)F [GSK507274] | 99% |
| Cl.Cl.NCC(NC(=O)c1cc(-c2ccccc2)c(-c2ccnc3[nH]ccc23)s1)c1ccccc1 (stereo not drawn) [GSK1321561] | 44% |
| Clc1ccc(-c2nn3ncccc3c2-c2ccnc(Nc3ccc4c(c3)OCCO4)n2)cc1 [GW829116] | 0% |
| Cc1ccc(C)c(NC(=O)NC2CCN(c3ccnc(Nc4ccc(F)cc4)n3)C2)c1 (stereo not drawn) [GSK1379720] | 0% |
| CN1CCN(Cc2cccc(-c3ccc4c(Nc5ccc(Oc6ccccc6)cc5)ccnc4c3)c2)CC1 [GW578342] | 0% |
| O=C(O)C(F)(F)F.O=C(O)C(F)(F)F.O=c1[nH]ccc2nc(N[C@@H]3CCCNC3)nc(Nc3ccc(S(=O)(=O)N4CCOCC4)cc3)c12 [GSK2177277] | 99.9% |
| COc1cc(Nc2nccc(-c3c(-c4cccc(NC(=O)c5c(F)cccc5F)c4)nn4ncccc34)n2)cc(OC)c1OC [GSK327238] | 41% |
| O=C(NC1CCN(c2ccnc(Nc3ccc(F)cc3)n2)C1)c1cc2ccccc2s1 (stereo not drawn) [GSK1379716] | 4% |
| Cl.c1ccc(-c2ccc3c(Nc4ccc5[nH]ncc5c4)ccnc3c2)nc1 [GW440137] | 0% |
| COc1cc(Nc2ncc3c(C)nc(-c4cc5ccccc5[nH]4)n3n2)cc(OC)c1OC [GW869516] | 28% |
| CCCCc1nn2ncccc2c1-c1ccnc(Nc2ccc(N3CCN(C)CC3)cc2)n1 [GW684941] | 1% |
| C[C@@H](Oc1cc(-n2cnc3cc(-c4ccnc(NCCS(C)(=O)=O)c4)ccc32)sc1C(N)=O)c1ccccc1Cl [GSK907232] | 0% |
| O=C(Nc1cccc(-c2nn3ccccc3c2-c2ccnc(Nc3cccc(F)c3)n2)c1)c1c(F)ccc(F)c1Cl [GSK357952] | 15% |
| CCc1ccc(-c2ccc3c(c2)-c2c(cnn2C)S(=O)(=O)N3C)cc1 | 0% |
| O=C(Nc1cccc(-c2nn3ccccc3c2-c2ccnc(Nc3cccc(C(F)(F)F)c3)n2)c1)c1c(F)cccc1F [GSK292658] | 0% |
| Cl.NC(=O)c1cccc(Nc2nccc(Nc3ccc(Oc4c(Cl)cccc4Cl)c(Cl)c3)n2)c1 [GW659009] | 0% |
| COc1ccc(CNC(=O)NC2CCN(c3ccnc(Nc4ccc(F)cc4)n3)CC2)cc1 [GSK1379788] | 2% |
| COc1ccc(Nc2nccc(NCCNC(=O)c3cc4ccccc4s3)n2)cc1 [GSK1379896] | 0% |
| O=c1[nH]cc(-c2ccc(N3CCOCC3)cc2)c2sc(-c3cn[nH]c3)cc12 [GSK2276055] | 31% |
